Reference: PubChem BioAssay AID1159580 (chemical genetic matrix, 2015)
“And” between values parts separate entries of the source, which are not always exact repeats. Identical values can stand only once. About 2,000 (36%) of roughly 5,500 compounds were called active. About 18% were inconclusive and are not listed. Rule as the data show it: active = normalized growth mostly below about 0.91 (no sharp cut-off); inconclusive = no clear call, values can overlap the other calls; inactive = mostly above about 0.92. The list shows a part of the results.

Experiment: chemical genetic growth profiling, strain panel (AID 1159580);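 also: tested at 20 µM; growth read once vehicle control cultures reached saturation at 30 °C; 1 = growth at the plate median or of vehicle wells; lower values mean less growth of the strain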
Settings: S. cerevisiae deletion strains, growth OD

Measured: normalized growth

Nc1cc(-c2ccncc2)c[nH]c1=O
inactive: locus YBR021W, strain FUR4, active compounds read low 0.952 | locus YBR171W, strain sec66, active compounds read low 0.966 | locus YBR229C, strain ROT2, active compounds read low 0.952 | locus YCL029C, strain bik1, active compounds read low 0.988 | locus YCR088W, strain abp1, active compounds read low 0.925 | locus YDL005C, strain med2, active compounds read low 0.971 | locus YDL035C, strain GPR1, active compounds read low 0.907 | locus YDL040C, strain nat1, active compounds read low 0.936 | locus YDL074C, strain BRE1, active compounds read low 0.913 | locus YDL101C, strain DUN1, active compounds read low 0.994 | locus YDL185W, strain tfp1, active compounds read low 0.973 | locus YDL192W, strain arf1, active compounds read low 0.974 | locus YDR001C, strain nth1, active compounds read low 0.972 | locus YDR101C, strain arx1, active compounds read low 0.977 | locus YDR137W, strain rgp1, active compounds read low 0.976 | locus YDR159W, strain sac3, active compounds read low 0.928 | locus YDR162C, strain NBP2, active compounds read low 0.949 | locus YDR195W, strain ref2 0.951 | locus YDR335W, strain msn5, active compounds read low 0.934 | locus YDR502C, strain sam2, active compounds read low 0.926 | locus YEL037C, strain rad23, active compounds read low 0.937 | locus YEL061C, strain CIN8, active compounds read low 0.98 | locus YER015W, strain faa2, active compounds read low 0.993 | locus YER110C, active compounds read low 0.983 | locus YER111C, strain swi4, active compounds read low 0.979 | locus YER155C, strain BEM2, active compounds read low 0.963 | locus YGL078C, strain dbp3, active compounds read low 0.976 | locus YGL167C, strain pmr1, active compounds read low 0.974 | locus YGL227W, strain vid30, active compounds read low 0.96 | locus YGR135W, strain pre9, active compounds read low 0.945 | locus YGR229C, strain SMI1, active compounds read low 0.923 | locus YHR030C, strain SLT2, active compounds read low 0.959 and 1.04 | locus YHR079C, strain IRE1 (second series), active compounds read low 0.988 | locus YHR079C, strain IRE1, active compounds read low 1.04 | locus YHR094C, strain hxt1, active compounds read low 0.978 | locus YHR129C, strain ARP1, active compounds read low 0.961 | locus YHR200W, strain rpn10, active compounds read low 0.974 | locus YIL073C, strain SPO22, active compounds read low 0.713 | locus YIL125W, strain kgd1, active compounds read low 0.982 | locus YIR030C, strain dcg1, active compounds read low 0.988 | locus YJL092W, strain hpr5, active compounds read low 0.923 | locus YJL095W, strain BCK1, active compounds read low 0.961 and 1.01 | locus YJL115W, strain asf1, active compounds read low 0.932 | locus YJL129C, strain trk1, active compounds read low 0.94 | locus YJL134W, strain LCB3, active compounds read low 0.994 | locus YJL154C, strain vps35, active compounds read low 0.964 | locus YJL168C, strain set2, active compounds read low 0.986 | locus YJL187C, strain SWE1 (second series), active compounds read low 0.96
active: locus YAL021C, strain ccr4, active compounds read low 0.86 | locus YAL026C, strain drs2, active compounds read low 0.802 | locus YAL030W, strain snc1, active compounds read low 0.885 | locus YBL061C, strain skt5, active compounds read low 0.899 | locus YBR009C, strain hhf1, active compounds read low 0.671 | locus YBR023C, strain chs3, active compounds read low 0.832 | locus YBR231C, strain swc5, active compounds read low 0.562 | locus YBR279W, strain paf1, active compounds read low 0.63 | locus YCL011C, strain gbp2, active compounds read low 0.833 | locus YCL016C, strain dcc1, active compounds read low 0.567 | locus YCL061C, strain MRC1, active compounds read low 0.901 | locus YCL069W, strain vba3, active compounds read low 0.757 | locus YDL134C, strain PPH21, active compounds read low 0.823 | locus YDR069C, strain doa4, active compounds read low 0.885 | locus YDR297W, strain sur2, active compounds read low 0.856 | locus YDR318W, strain mcm21, active compounds read low 0.809 | locus YDR334W, strain swr1, active compounds read low 0.664 | locus YDR388W, active compounds read low 0.919 | locus YDR392W, strain spt3, active compounds read low 0.265 | locus YEL003W, strain gim4, active compounds read low 0.624 | locus YEL061C, strain CIN8 (second series), active compounds read low 0.787 | locus YER016W, strain bim1, active compounds read low 0.672 | locus YER155C, strain BEM2 (second series), active compounds read low 0.368 | locus YER167W, strain BCK2, active compounds read low 0.86 | locus YFR010W, strain ubp6, active compounds read low 0.863 | locus YGL086W, strain mad1, active compounds read low 0.872 | locus YGL173C, strain kem1, active compounds read low 0.715 | locus YGL240W, strain doc1, active compounds read low 0.684 | locus YGL248W, strain PDE1, active compounds read low 0.678 | locus YGL253W, strain hxk2, active compounds read low 0.523 | locus YGR078C, strain PAC10, active compounds read low 0.527 | locus YGR252W, strain gcn5, active compounds read low 0.706 | locus YHR013C, strain ard1, active compounds read low 0.506 | locus YHR027C, strain rpn1, active compounds read low 0.872 | locus YHR142W, strain chs7, active compounds read low 0.705 | locus YIL066C, strain RNR3, active compounds read low 0.74 | locus YJL095W, strain BCK1 (second series), active compounds read low 0.714 | locus YJL164C, strain tpk1, active compounds read low 0.69 | locus YJL166W, strain qcr8, active compounds read low 0.539 | locus YJL187C, strain SWE1, active compounds read low 0.755
